In PubChem BioAssay (EPA / NIEHS):
Active and inactive are the calls of the source. How the source made its calls: active means hit-call score of the fitted dose curve at least 0.9, where 1 is the maximum; inactive means score below 0.9.

Test: APR_HepG2_MitoticArrest_1hr: Apredica 1-hour HepG2 Assay for Mitotic Arrest (AID 2282672)
Details: high-content imaging, actives raise or lower the signal
Procedure: APR_HepG2_1hr is a cell-based, multiplexed-readout assay that uses HepG2, a human liver cell line, with measurements taken at 1 hour after chemical dosing in a 384-well plate.APR_HepG2_MitoticArrest_1hr is one of 10 assay component(s) measured or calculated from the APR_HepG2_1hr assay. It is designed to make measurements of cell phenotype, a form of morphology reporter, as detected with fluorescence intensity signals by HCS Fluorescent Imaging technology.Data from the assay component APR_HepG2_MitoticArrest_1hr was analyzed into 1 assay endpoint. This assay endpoint, APR_HepG2_MitoticArrest_1hr, was analyzed with bidirectional fitting relative to DMSO as the negative control and baseline of activity. Using a type of morphology reporter, measures of protein for gain or loss-of-signal activity can be used to understand the signaling at the pathway-level as they relate to the gene . Furthermore, this assay endpoint can be referred to as a primary readout, because this assay has produced multiple assay endpoints where this one serves a signaling function. To generalize the intended target to other relatable targets, this assay endpoint is annotated to the cell cycle intended target family, where the subfamily is arrest.
Cells were treated with dimethyl sulfoxide (DMSO) as a solvent control at a final concentration of 0.5% v/v or with compounds in DMSO with a resulting final DMSO concentration of 0.5% v/v. Compound treatment was done at concentrations of 0.39, 0.78, 1.56, 3.12, 6.24, 12.5, 25, 50, 100, and 200 uM in duplicate on each plate. Cells were treated with compounds for 1, 24, or 72 hr. Carbonyl […] m-chloro-phenylhydrazone (CCCP) and taxol were used as positive controls for mitochondrial function and cytoskeletal stability, respectively; DMSO served as the negative control for this experiment. Cells were fixed by the direct addition of 50 uL formaldehyde in Hank's Balanced Salt Solution (HBSS) to a final concentration of 3.7%. After incubation in the fixation medium for 30 min at room temperature (293-298 K), cells were rinsed twice with HBSS and treated with cell permeabilization buffer (16 uL of 0.5% Triton X-100) for 10 min at room temperature (293-298 K) before labeling. For mitochondrial membrane potential and mitochondrial measurements, pre-fixed cells were incubated with 50 uL of MitoTracker Red CMXRos (Invitrogen) at a concentration of 250 nM for 30 min before fixation. In the remaining cases, post-fixed cells were labeled by incubation with a multiplexed mixture of primary antibodies in HBSS for 60 min at room temperature (293-298 K) to detect immunoreactivity of c-Jun (1:500), phospho-histone H3 (1:100), phospho-histone H2A.x (1:200), p53 (1:400), alpha-tubulin (1:200) and Hoechst 33342 (2 ug/mL). Cells were labeled for multiplexed imaging on two separate plates: a) Hoechst 33342, MitoTracker Red, phospho-histone H3, and alpha-tubulin, and b) Hoechst 33342, phospho-histone H2A.x, and c-Jun. A final rinse with HBSS (50 uL) was performed before analysis. The primary and secondary antibodies for the proteins were phospho-histone H3 (rabbit anti-phospho-histone H3 and FITC-donkey anti-rabbit IgG), phospho-histone H2A.x (mouse anti-phospho-histone H2A.x and FITC-donkey anti-mouse IgG), c-Jun (rabbit anti-phospho-c-Jun and Cy3-donkey anti-rabbit IgG), p53 (sheep anti-p53 and Cy5-donkey anti-sheep IgG), alpha-tubulin (mouse anti-alpha-tubulin and Cy5-donkey anti-mouse IgG). These antibodies are available as the CellCiphr HepG2 assay kit (Millipore).Digital images of each well were captured using a Cellomics ArrayScan VTI (Thermo Scientific Cellomics) (0.8 NA objective, 0.63x optical coupler, and XF-93 filter set) at 20x magnification. The images were acquired using the autofocus feature of the ArrayScan instrument, which entails the following steps. First, the camera focuses on channel 1 (Hoechst 33342), where nuclei are identified. Second, a Z offset of 1 um is used for capturing mitochondria (MitoTracker Red). […]

| Compound | outcome |
| --- | --- |
| CCOC(=O)NCCOc1ccc(Oc2ccccc2)cc1 | inactive |
| CCCN(CCC)C(=O)SCC | inactive |
| O=C(O)C1(C(=O)Nc2ccc(Cl)cc2Cl)CC1 | inactive |
| S=C([S-])NCCNC(=S)[S-].[Mn+2] | inactive |
| COC(=O)c1ccc(CNS(C)(=O)=O)cc1S(=O)(=O)NC(=O)Nc1nc(OC)cc(OC)n1 | inactive |
| CCCOC(=O)c1ccc(C(=O)OCCC)nc1 | inactive |
| CCCCOCCOCCOCc1cc2c(cc1CCC)OCO2 | inactive |
| COC(=O)CSc1cc(N=c2sc(=O)n3n2CCCC3)c(F)cc1Cl | inactive |
| c1ccc2[nH]c(-c3cscn3)nc2c1 | inactive |
| Cc1nn(C)c(Oc2ccccc2)c1C=NOCc1ccc(C(=O)OC(C)(C)C)cc1 | inactive |
| COC(=O)c1c(Cl)nn(C)c1S(=O)(=O)NC(=O)Nc1nc(OC)cc(OC)n1 | inactive |
| COC(=O)c1ccccc1S(=O)(=O)NC(=O)Nc1nc(OC(F)F)cc(OC(F)F)n1 | inactive |
| CCSC(=O)N(CC(C)C)CC(C)C | inactive |
| S=C(S)NCCNC(=S)S.[Mn+2].[S-]C([S-])=NCCN=C([S-])[S-].[Zn+2] | inactive |
| CCCOC(=O)NCCCN(C)C | inactive |
| COC(=O)c1ccc(I)cc1S(=O)(=O)NC(=O)Nc1nc(C)nc(OC)n1 | inactive |
| CC1(C)C(C=C(Cl)Cl)C1C(=O)OCc1cccc(Oc2ccccc2)c1 (stereo not given) | inactive |
| CCNc1nc(N)nc(Cl)n1 | inactive |
| N#CSCSc1nc2ccccc2s1 | inactive |
| CN(C)C(=O)Nc1ccc(Cl)c(Cl)c1 | inactive |

| Compound | outcome |
| --- | --- |
| CCOC(=O)C(C)Oc1ccc(Oc2nc3ccc(Cl)cc3o2)cc1 (stereo not given) | inactive |
| CCCCOC(=O)[C@@H](C)Oc1ccc(Oc2ccc(C(F)(F)F)cn2)cc1 | inactive |
| COc1c(Cl)ccc(Cl)c1C(=O)O | inactive |
| CCCCCOC(=O)COc1cc(N2C(=O)C3=C(CCCC3)C2=O)c(F)cc1Cl | inactive |
| COCCO | inactive |
| COc1nc(C)nc(NC(=O)NS(=O)(=O)c2ccccc2OCCCl)n1 | inactive |
| CCN(Cc1c(F)cccc1Cl)c1c([N+](=O)[O-])cc(C(F)(F)F)cc1[N+](=O)[O-] | inactive |
| CCC(O)=C1C(=O)CC(C(=O)O)CC1=O (stereo not given) | inactive |
| C#CCOC(=O)[C@@H](C)Oc1ccc(Oc2ncc(Cl)cc2F)cc1 | inactive |
| CCCCCCC(C)OC(=O)COc1nc(F)c(Cl)c(N)c1Cl (stereo not given) | inactive |
| CCCN(CCC)c1c([N+](=O)[O-])cc(C(F)(F)F)c(N)c1[N+](=O)[O-] | inactive |
| CCCCC(CC)COC(=O)c1ccccc1C(=O)O (stereo not given) | inactive |
| CCOC(=O)C(C)Oc1ccc(Oc2cnc3cc(Cl)ccc3n2)cc1 (stereo not given) | inactive |
| CCOC(=O)[C@H](C)Oc1ccc(Oc2nc3ccc(Cl)cc3o2)cc1 | inactive |
| C=CCOC(Cn1ccnc1)c1ccc(Cl)cc1Cl (stereo not given) | inactive |
| CCCCOC(=O)C(C)Oc1ccc(Oc2ccc(C(F)(F)F)cn2)cc1 (stereo not given) | inactive |
| CCOC(=O)COc1cc(-n2ncc(C(F)(F)F)c(C)c2=O)c(F)cc1Cl | inactive |
| c1ccc(Nc2ccccc2)cc1 | inactive |
| OB(O)O | inactive |
| O=C(Nc1ccc([N+](=O)[O-])cc1Cl)c1cc(Cl)ccc1O | inactive |
